Shown are actives, neighbours in structure and some others; about 21% of the full set was active somewhere.
Shiga inhibitor: Shiga toxin inhibition; Vero cells, Shiga toxin protein synthesis inhibition reporter; actives 9.2% (n = 290,000); inhibition, % at 38.7 µM; in the data active = inhibition mostly above about 28%, no sharp cut-off; inactive = mostly below about 43%; also: 0% is about no effect
Cycloheximide cs: affects cycloheximide protein synthesis inhibition readout, counter-screen | cell reporter, cycloheximide protein synthesis inhibition counterscreen | max response, % | actives 12% (n = 300,000) | AID 2314; in the data active = max response mostly above about 13%, no sharp cut-off; inactive = mostly below about 14%; also: read at 38.3 µM for the half of the compounds with a filed dose; 0% is about no effect
Pf growth 48h: inhibits P. falciparum growth in the first generation, 48 h; Potency, µM (doses to about 28.7 µM), for inactives: top-dose activity change, negative = inhibition, actives largely listed as inhibitors; P. falciparum luciferase growth in erythrocytes, 48 h; actives 5.9% (n = 310,000); AID 504832; also: potency is read from the fitted curve at half-maximal effect; % is scaled to controls: 0 for no effect and ±100 for the full control effect
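Cell-based growth assay: transgenic P. falciparum expressing firefly luciferase, cultured in red cells within RPMI 1640 containing 0.5% w/v Albumax, 24 mM bicarbonate and gentamycin. A drop in luciferase activity indicates inhibition.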
Sm TGR block: S. mansoni TGR enzyme inhibition | Q962Y6 | purified TGR, DTNB reduction, TNB absorbance 405 nm | Potency, µM (highest dose often 114 µM), without a hit: at the top dose activity change, negative = inhibition, most hits filed as inhibitors | actives 3% (n = 360,000); also: potency is read from the fitted curve at half-maximal effect; % is scaled to controls: 0 for no effect and ±100 for the full control effect; nearly all actives have a fitted effect of over 60% in size
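First, TGR (20 nM dispensed) and NADPH were mixed with compound. Second, a 15 min room-temperature incubation followed. Third, further NADPH and then DTNB were added to start the reaction. Finally, TNB absorbance was monitored kinetically.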
NS1 function inh: blocks influenza NS1 protein function | Potency, µM (top dose mostly 46.1 µM), inactives show top-dose activity, positive = more growth | actives 0.4% (n = 270,000); calls by dose curve; also: potency is read from the fitted curve at half-maximal effect; actives are rising curves; nearly all actives have a fitted effect of over 50% in size
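A cell-based growth assay was used: compounds that relieve NS1-induced slow growth of budding yeast raise OD600. Assay medium was yeast nitrogen base with ammonium sulphate and -URA supplement, pH 6.0, with 2% galactose.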
Pf growth 96h: P. falciparum growth inhibition at 96 hours; Potency, µM (highest dose often 28.7 µM), inactives show at the top dose activity change, negative = inhibition, most hits filed as inhibitors; P. falciparum luciferase reporter growth, 96 h; actives 6.9% (n = 320,000); also: potency is read from the fitted curve at half-maximal effect; % is scaled to controls: 0 for no effect and ±100 for the full control effect
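96 h incubation, 37 C, 5% CO2, of luciferase-reporter P. falciparum-infected RBCs (2% hematocrit, 0.05% parasitemia final) with test compounds; endpoint luminescence.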
Numbers without * were called inactive; ? = inconclusive; · = not tested or not shown; [ ] = another dose, or the depositor's remark. Unless noted, calls follow the shape of the dose curve; as a rule, active = well fitted curve in the direction sought with a large enough effect; inconclusive = small, poorly fitted or top-dose-only effect, or another doubt; inactive = no such curve, though single readings can be large; an effect the other way counts as inactive or inconclusive.

SMILES	Shiga inhibitor	Cycloheximide cs	Pf growth 48h	Sm TGR block	NS1 function inh	Pf growth 96h
O=C(Nc1ccc(Cl)c([N+](=O)[O-])c1)Nc1nc2ccccc2s1	21.5	3.6	?	9.0%	6.4%	10.4µM*
S=C(NCCc1ccccc1)N1CCOCC1	74.6*	40.5*	32.5%	-3.6%	1.6%	62.4%
Cc1cc(C)c(C#N)c(OCC(=O)Nc2ccccc2)n1	0.9	1.5	-3.3%	6.1%	3.2%	31.1%
COCCNC(=O)c1cc2cc3ccc(OC)cc3nc2o1	49.5	41.7*	7.4%[0.00184 µM]	0.0%	-3.3%	16.0%
O=C(COc1ccccc1Cl)NC(=O)NC1CCCCC1	·	·	33.3%	0.1%	·	-3.8%
COc1ccc(NC(=O)CN(C)C(=O)Cc2ccc(S(=O)(=O)N3CCOCC3)s2)cc1	·	·	?	-22.4%	·	0.1%
COc1ccc(-c2ncccc2OC(=O)C23CC4CC(CC(C4)C2)C3)cc1	-8.7	-3.6	13.9%	-1.2%	-2.1%	?
CN1CCN(c2ccc(Cl)cc2NC(=O)C2COc3ccccc3O2)CC1 (centres undefined)	9.3	-0.3	8.28µM*	0.0%	-40.8%	2.33µM*
N#C/C(=C(\O)c1ccco1)c1ccccn1	70.1*	31.2*	39.2%	1.5%	-17.6%	?
CCOC(=O)C1=C(c2ccccc2)Nc2ncnn2C1c1cc(OC)cc(OC)c1OC (centres undefined)	-9.6	-7.4	?	-28.4%	-3.6%	?
COc1ccc(NC(=O)c2ccc(COc3ccc(C)cc3)o2)cc1	73.3*	34.3*	3.1%	9.6%	-8.7%	5.22µM*
O=C(CNCc1ccco1)Nc1ccc(N2CCCCCC2)cc1	35.4	30.1*	16.8%	-4.5%	7.9%	-0.3%
COc1ccc(Nc2nc(-c3cccnc3)cs2)c(OC)c1	37.8*	37.5*	?	0.7%	-62.0%	-9.7%
COc1cc(-c2cc(=O)c3c(O)cc(O)cc3o2)ccc1O	39.3*	37.0*	?	-35.3%	-0.8%	13.1µM*
Cc1ccc(S(=O)(=O)N(C)C)cc1NC(=O)COC(=O)/C=C/c1cnc2ccccc2n1	41.9	13.5	0.8%	0.6%	·	-1.9%
COC(=O)c1ccccc1NC(=O)c1cc2ccccc2o1	39.7	16.6	0.0%	15.4%	-8.5%	-14.3%
NS(=O)(=O)c1ccc(NCc2cnc3ccccc3n2)cc1	·	·	·	·	0.0%	·
Cc1ncc(CN2CCC(N3CCC(C(=O)N4CCCC4)CC3)CC2)s1	20.2	10.6	2.6%	-16.9%	3.0%	23.6%
O=C(O)[C@@H]1[C@@H](C(=O)NCc2cccnc2)[C@@H]2C=C[C@@H]1O2	·	·	·	·	1.4%	·
COc1ccc(-n2c(Cc3cccn3C)nnc2SCC(=O)N2CCC(C)CC2)cc1	-9.1	-4.2	?	-18.3%	?	0.37µM*
CC1CCc2sc3nc(NCc4ccco4)n4ncnc4c3c2C1 (centres undefined)	16.9	11.4	·	0.0%[11.4 µM]	-66.7%	?
Cc1ccc(Nc2nc3ccccc3n3cnnc23)c(Cl)c1	6.6	4.6	18.0%	8.8%	-2.6%	16.0%
O=S1(=O)CCN(Cc2cccc(C(F)(F)F)c2)CC1	18.5	1.8	14.6%	2.2%	·	25.4%
COc1ccc(Cl)cc1NC(=O)CSC1=Nc2ccccc2C2=NC(CCC(=O)NCc3ccco3)C(=O)N12 (centres undefined)	·	·	·	-1.6%	·	·
CC(=O)c1cccc(OC(=O)C2=CC=CN3CCS(=O)(=O)N=C23)c1	·	·	-13.2%	-11.8%	·	?
SMILES	Shiga inhibitor	Cycloheximide cs	Pf growth 48h	Sm TGR block	NS1 function inh	Pf growth 96h
COc1ccccc1NC(=O)C1CCCN(S(=O)(=O)c2cccc3nsnc23)C1 (centres undefined)	-11.0	-6.2	·	-11.2%	4.1%	3.29µM*
Fc1ccccc1CSc1nc2ccccc2[nH]1	86.1*	53.6*	·	-3.6%	-78.8%	236.6%
COc1ccc2cc(-c3cccnc3)ncc2c1	·	·	5.2%	?	·	-19.3%
Cn1ccnc1SCC(=O)c1ccc(Br)cc1	59.9*	38.4*	58.5%	2.7%	-3.6%	6.5%
O=C(NC1CCCCC1)C(c1ccc(F)cc1)N(C(=O)c1csnn1)C1CC1 (centres undefined)	20.9	-4.3	-4.1%	-22.0%	20.9%	15.5%
Cc1ccc2oc(-c3ccc(C)c(NC(=S)NC(=O)c4cccs4)c3)nc2c1	10.1*	44.7*	255.2%	4.0%	9.9%	322.6%
COc1ccc(NC(=O)CSc2ccc(-c3cccnc3)nn2)cc1	-5.8	-2.8	?	0.0%	4.5%	?
OCCN1CCN(C(=S)NCCc2ccccc2)CC1	70.6*	18.5*	56.6%	5.1%	-1.2%	57.0%

Screens deposited in PubChem by National Center for Advancing Translational Sciences (NCATS).
